PubChem BioAssay AID1159580 (chemical genetic matrix, 2015)
Several values for one entry are separate records, joined by “and”; a condition that tells them apart may be missing. Equal values may be shown once. Hit rate of the full screen: of about 5,500 compounds, about 2,000 (36%) were called active. Not shown: some 18% with an inconclusive outcome. No stated cut-off is given here; in the data, active means normalized growth mostly below about 0.91 (no sharp cut-off); inconclusive means no clear call, values can overlap the other calls; inactive means mostly above about 0.92. The list shows a part of the results.

Experiment: chemical genetic growth profiling, strain panel (AID 1159580);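 further: tested at 20 µM; growth read once vehicle control cultures reached saturation at 30 °C; 1 = growth at the plate median or of vehicle wells; lower values mean less growth of the strain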
Conditions: S. cerevisiae deletion strains, growth OD

Measured: normalized growth

CC[C@@]1(O)C(=O)OCc2c1cc1n(c2=O)Cc2cc3cc(O)ccc3nc2-1
inactive: locus YAL021C, strain ccr4, hits give low values 1.05 | locus YAL026C, strain drs2, hits give low values 1.01 | locus YAL030W, strain snc1, hits give low values 1.02 | locus YBL061C, strain skt5, hits give low values 1.01 | locus YBR009C, strain hhf1, hits give low values 0.972 | locus YBR021W, strain FUR4, hits give low values 1.01 | locus YBR023C, strain chs3, hits give low values 1.02 | locus YBR171W, strain sec66, hits give low values 1.02 | locus YBR229C, strain ROT2, hits give low values 1.01 | locus YBR231C, strain swc5, hits give low values 0.98 | locus YBR279W, strain paf1, hits give low values 1.03 | locus YCL011C, strain gbp2, hits give low values 1.02 | locus YCL016C, strain dcc1, hits give low values 1.01 | locus YCL029C, strain bik1, hits give low values 0.992 | locus YCL069W, strain vba3, hits give low values 1.01 | locus YCR088W, strain abp1, hits give low values 1.01 | locus YDL005C, strain med2, hits give low values 1.02 | locus YDL035C, strain GPR1, hits give low values 1.01 | locus YDL040C, strain nat1, hits give low values 1.02 | locus YDL074C, strain BRE1, hits give low values 1 | locus YDL101C, strain DUN1, hits give low values 1.03 | locus YDL185W, strain tfp1, hits give low values 0.996 | locus YDL192W, strain arf1, hits give low values 0.983 | locus YDR001C, strain nth1, hits give low values 0.992 | locus YDR069C, strain doa4, hits give low values 1.01 | locus YDR101C, strain arx1, hits give low values 0.986 | locus YDR137W, strain rgp1, hits give low values 0.997 | locus YDR159W, strain sac3, hits give low values 0.946 | locus YDR162C, strain NBP2, hits give low values 1.02 | locus YDR195W, strain ref2 1.01 | locus YDR297W, strain sur2, hits give low values 0.987 | locus YDR318W, strain mcm21, hits give low values 0.992 | locus YDR334W, strain swr1, hits give low values 1.04 | locus YDR335W, strain msn5, hits give low values 0.997 | locus YDR388W, hits give low values 0.989 | locus YDR392W, strain spt3, hits give low values 0.976 | locus YDR502C, strain sam2, hits give low values 0.973 | locus YEL003W, strain gim4, hits give low values 0.995 | locus YEL037C, strain rad23, hits give low values 1.01 | locus YEL061C, strain CIN8 (second series), hits give low values 1.01 | locus YEL061C, strain CIN8, hits give low values 1.01 | locus YER015W, strain faa2, hits give low values 0.993 | locus YER016W, strain bim1, hits give low values 1.02 | locus YER110C, hits give low values 0.991 | locus YER111C, strain swi4, hits give low values 1.01 | locus YER155C, strain BEM2 (second series), hits give low values 0.972 | locus YER155C, strain BEM2, hits give low values 1.01 | locus YER167W, strain BCK2, hits give low values 1.01 | locus YFR010W, strain ubp6, hits give low values 0.972 | locus YGL078C, strain dbp3, hits give low values 0.99 | locus YGL086W, strain mad1, hits give low values 0.988 | locus YGL167C, strain pmr1, hits give low values 1.01 | locus YGL173C, strain kem1, hits give low values 0.97 | locus YGL227W, strain vid30, hits give low values 1.01 | locus YGL240W, strain doc1, hits give low values 0.947 | locus YGL248W, strain PDE1, hits give low values 1.03 | locus YGL253W, strain hxk2, hits give low values 1 | locus YGR078C, strain PAC10, hits give low values 1.02 | locus YGR135W, strain pre9, hits give low values 0.991 | locus YGR252W, strain gcn5, hits give low values 0.972 | locus YHR013C, strain ard1, hits give low values 1.03 | locus YHR027C, strain rpn1, hits give low values 1 | locus YHR030C, strain SLT2, hits give low values 1.02 and 0.974 | locus YHR079C, strain IRE1 (second series), hits give low values 0.981 | locus YHR079C, strain IRE1, hits give low values 0.952 | locus YHR094C, strain hxt1, hits give low values 0.98 | locus YHR129C, strain ARP1, hits give low values 1.01 | locus YHR142W, strain chs7, hits give low values 1.02 | locus YHR200W, strain rpn10, hits give low values 1.01 | locus YIL066C, strain RNR3, hits give low values 1.01 | locus YIL073C, strain SPO22, hits give low values 0.985 | locus YIL125W, strain kgd1, hits give low values 0.992 | locus YIR030C, strain dcg1, hits give low values 0.981 | locus YJL092W, strain hpr5, hits give low values 0.992 | locus YJL095W, strain BCK1 (second series), hits give low values 1.02 | locus YJL095W, strain BCK1, hits give low values 1.04 and 0.957 | locus YJL115W, strain asf1, hits give low values 0.984 | locus YJL129C, strain trk1, hits give low values 1 | locus YJL134W, strain LCB3, hits give low values 1.02 | locus YJL154C, strain vps35, hits give low values 1 | locus YJL164C, strain tpk1, hits give low values 1.01 | locus YJL166W, strain qcr8, hits give low values 0.99 | locus YJL168C, strain set2, hits give low values 0.989 | locus YJL187C, strain SWE1 (second series), hits give low values 1.02 | locus YJL187C, strain SWE1, hits give low values 1.02 | locus YJR043C, strain POL32, hits give low values 0.993 | locus YJR066W, strain TOR1, hits give low values 0.986 | locus YKL009W, strain mrt4, hits give low values 1.04
